# Results filed as inconclusive are left out. A structure can be active in one record and inactive in another. The source made the active and inactive calls. The calls were made as follows: active = hit-call score of the fitted dose curve at least 0.9, where 1 is the maximum; inconclusive = response in the unintended direction; inactive = score below 0.9.
# Experiment: CCTE_Shafer_MEA_acute_AB: CCTE's Alamar Blue Assay for Cytotoxicity in the Neural Acute Assay, Shafer Lab (AID 2284069);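 also: active compounds lower the viability signal compared with DMSO wells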
# Procedure: CCTE_Shafer_MEA_acute assay is conducted using Axion Biosystems 48 well microelectrode array (MEA) plates and Maestro recording system. Each well of the MEA plate contains a grid of 16 microelectrodes embedded in the culture surface. Electrically active cells, such as neurons, can be cultured over the electrodes, and electrical activity in these cells can be recorded extracellularly. The spontaneous firing of neurons is captured from each electrode on a microsecond timescale providing both temporally and spatially precise data. […] The CCTE_Shafer_MEA_acute assay uses primary cultures of rat cortical neurons. As these cultures mature over time, neural networks develop functional activity and form cohesive networks in which electrical activity can be highly coordinated. Baseline 40-minute recordings are made on days post-plating 13 or 15, followed by a secondary 40-minute recording after chemical exposure.CCTE_Shafer_MEA_acute_AB is a component of the CCTE_Shafer_MEA_acute assay. It measures the resazurin reduction using fluorescence.Data from the assay component CCTE_Shafer_MEA_acute_AB was analyzed into 1 assay endpoint. This assay endpoint, CCTE_Shafer_MEA_acute_AB, was analyzed in the positive analysis fitting direction relative to DMSO as the negative control and baseline of activity. Using a type of viability reporter, loss-of-signal activity can be used to understand cell viability.
# Metabolic activity was determined using the CellTiter Blue (CTB) assay (Promega Cat. #8081), following the manufacturer's instructions with the following modifications. Following the removal of the 50 uL sample for the LDH assay, 450 uL of media was removed from each well and replaced with 200 uL of fresh media containing a 1:6 dilution of CTB reagent for the determination of metabolic activity. Fluorescence was measured in a Fluorostar Optima fluorimeter using an excitation wavelength of 544 nm and an emission wavelength of 590 nm.
SMILES,outcome,AC50
CCOC(=O)CC(SP(=O)(OC)OC)C(=O)OCC (configuration not stated),inactive,
CCCOCC(=Nc1ccc(Cl)cc1C(F)(F)F)n1ccnc1,inactive,
FC(F)C(F)(F)OCC(Cn1cncn1)c1ccc(Cl)cc1Cl (configuration not stated),inactive,
CC(=NC#N)N(C)Cc1ccc(Cl)nc1,inactive,
CC[C@H](C)[C@H]1O[C@]2(C=C[C@@H]1C)C[C@@H]1C[C@@H](C/C=C(\C)[C@@H](O[C@H]3C[C@H](OC)[C@@H](O[C@H]4C[C@H](OC)[C@@H](NC)[C@H](C)O4)[C@H](C)O3)[C@@H](C)/C=C/C=C3\CO[C@@H]4[C@H](O)C(C)=C[C@@H](C(=O)O1)[C@]34O)O2,inactive,20 µM (active)
CCOP(=S)(OCC)Oc1ccc2c(C)c(Cl)c(=O)oc2c1,inactive,
COc1cc(OC)nc(Sc2cccc(Cl)c2C(=O)O)n1,inactive,
CC(COc1ccc(Oc2ccccc2)cc1)Oc1ccccn1 (configuration not stated),inactive,
CC(C)N(C(=O)SCC(Cl)=C(Cl)Cl)C(C)C,inactive,
CCc1cnc(C2=NC(C)(C(C)C)C(=O)N2)c(C(=O)O)c1 (configuration not stated),inactive,
Cc1ccn2nc(S(=O)(=O)Nc3c(F)cccc3F)nc2n1,inactive,
CCOP(=S)(Oc1cnc(C(C)(C)C)nc1)OC(C)C (configuration not stated),inactive,
Nc1c(Cl)cc([N+](=O)[O-])cc1Cl,inactive,
CN(C)NC(=O)CCC(=O)O,inactive,
CON=C(C(=O)OC)c1ccccc1CON=C(C)c1cccc(C(F)(F)F)c1,inactive,
C=C(C)[C@H]1Cc2c(ccc3c2O[C@@H]2COc4cc(OC)c(OC)cc4[C@@H]2C3=O)O1,inactive,
CN(C)[C@@H]1C(=O)C(C(N)=O)=C(O)[C@@]2(O)C(=O)C3=C(O)c4c(O)cccc4[C@@](C)(O)[C@H]3[C@H](O)[C@@H]12,inactive,
CSC1=N[C@@](C)(c2ccccc2)C(=O)N1Nc1ccccc1,inactive,
C[Si](Cn1cncn1)(c1ccc(F)cc1)c1ccc(F)cc1,inactive,
CCOP(=O)(NC(C)C)Oc1ccc(SC)c(C)c1 (configuration not stated),inactive,
O=[N+]([O-])c1cc(C(F)(F)F)c(Cl)c([N+](=O)[O-])c1Nc1ncc(C(F)(F)F)cc1Cl,inactive,
COP(=O)(OC)C(O)C(Cl)(Cl)Cl (configuration not stated),inactive,
C[N+]1(C)CCCCC1,inactive,
N#CSCSC#N,inactive,
COP(=O)(NC(C)=O)SC (configuration not stated),inactive,
CC1=NNC(=O)N(/N=C/c2cccnc2)C1,inactive,

# Reference: PubChem BioAssay (EPA / NIEHS)
